{"source": "paper PMC7862700", "about": "“An all-to-all approach to the identification of sequence-specific readers for epigenetic DNA modifications on cytosine”", "experiment_in_all_cases": "DAPPL (digital affinity profiling via proximity ligation, sequencing); 10 mM Tris-HCl pH 7.5, 50 mM NaCl, 1 mM DTT, 4% glycerol, room temperature, 30 min; GST-TFs on glutathione beads, 16-mer random dsDNA library, 0.1% formaldehyde crosslink after washing; high values mean tight binding", "conditions_in_all_cases": "protein: recombinant; tags: N-terminal GST; dsDNA, one strand shown", "key": {"ELK1": {"molecular_target": "T1, ELK1 (Homo sapiens, UniProt P19419 1-428)", "T1 sequence": "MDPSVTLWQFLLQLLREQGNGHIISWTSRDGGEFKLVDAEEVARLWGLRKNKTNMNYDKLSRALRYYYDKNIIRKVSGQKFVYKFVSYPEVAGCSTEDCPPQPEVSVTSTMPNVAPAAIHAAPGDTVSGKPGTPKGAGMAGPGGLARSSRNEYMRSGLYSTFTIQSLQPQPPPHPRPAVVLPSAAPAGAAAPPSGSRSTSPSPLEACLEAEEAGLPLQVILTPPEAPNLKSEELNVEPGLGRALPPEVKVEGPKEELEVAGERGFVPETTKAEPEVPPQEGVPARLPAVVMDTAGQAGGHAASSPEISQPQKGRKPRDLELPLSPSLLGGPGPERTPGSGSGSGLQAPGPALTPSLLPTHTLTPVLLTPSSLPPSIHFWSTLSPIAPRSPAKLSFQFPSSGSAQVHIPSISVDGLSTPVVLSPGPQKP", "outline": "(§1)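 GST fusions of human transcription factors were expressed in yeast and captured with glutathione beads. Once given DNA barcodes and pooled alongside a tag-only sample, they were incubated for 30 min at room temperature with 200 nmole of a random double-stranded 16-mer DNA library in Tris/NaCl/DTT/glycerol buffer, then washed, crosslinked (0.1% formaldehyde), proximity-ligated, PCR-amplified and sequenced on an Illumina NextSeq500. The binding signal of each hexamer is its read frequency for a factor divided by its frequency for the tag-only sample.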"}, "GABPA": {"molecular_target": "T2, GABPA (Homo sapiens, UniProt Q06546 1-454)", "T2 sequence": "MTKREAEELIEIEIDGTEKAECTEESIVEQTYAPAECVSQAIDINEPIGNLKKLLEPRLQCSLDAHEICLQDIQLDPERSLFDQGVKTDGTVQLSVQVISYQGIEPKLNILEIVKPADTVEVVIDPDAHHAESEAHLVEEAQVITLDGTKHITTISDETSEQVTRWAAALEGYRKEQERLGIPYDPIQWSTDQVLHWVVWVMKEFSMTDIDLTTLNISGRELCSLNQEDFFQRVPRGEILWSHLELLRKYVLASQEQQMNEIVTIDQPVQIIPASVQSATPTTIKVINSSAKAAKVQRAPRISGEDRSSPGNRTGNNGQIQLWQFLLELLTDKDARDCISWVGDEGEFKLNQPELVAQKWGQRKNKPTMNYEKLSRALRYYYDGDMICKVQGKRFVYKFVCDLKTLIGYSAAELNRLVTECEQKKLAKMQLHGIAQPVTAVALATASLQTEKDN", "outline": "as §1"}, "ERG": {"molecular_target": "T3, ERG (Homo sapiens, UniProt P11308 1-479)", "T3 sequence": "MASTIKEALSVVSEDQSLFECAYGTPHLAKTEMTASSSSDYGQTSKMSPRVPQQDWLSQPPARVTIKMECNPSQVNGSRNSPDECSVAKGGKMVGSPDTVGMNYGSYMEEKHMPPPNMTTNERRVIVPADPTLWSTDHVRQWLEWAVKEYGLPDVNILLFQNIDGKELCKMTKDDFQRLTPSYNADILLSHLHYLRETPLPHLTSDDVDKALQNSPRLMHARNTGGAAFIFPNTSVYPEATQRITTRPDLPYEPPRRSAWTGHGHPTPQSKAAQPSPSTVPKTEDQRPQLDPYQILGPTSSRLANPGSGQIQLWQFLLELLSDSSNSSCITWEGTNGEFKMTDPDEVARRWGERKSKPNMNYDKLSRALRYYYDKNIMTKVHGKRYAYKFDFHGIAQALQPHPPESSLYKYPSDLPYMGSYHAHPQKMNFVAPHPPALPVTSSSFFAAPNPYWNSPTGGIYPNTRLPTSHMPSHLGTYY", "outline": "as §1"}, "ELF1": {"molecular_target": "ELF1 (Homo sapiens, UniProt P32519 1-619)", "sequence (P32519 whole entry)": "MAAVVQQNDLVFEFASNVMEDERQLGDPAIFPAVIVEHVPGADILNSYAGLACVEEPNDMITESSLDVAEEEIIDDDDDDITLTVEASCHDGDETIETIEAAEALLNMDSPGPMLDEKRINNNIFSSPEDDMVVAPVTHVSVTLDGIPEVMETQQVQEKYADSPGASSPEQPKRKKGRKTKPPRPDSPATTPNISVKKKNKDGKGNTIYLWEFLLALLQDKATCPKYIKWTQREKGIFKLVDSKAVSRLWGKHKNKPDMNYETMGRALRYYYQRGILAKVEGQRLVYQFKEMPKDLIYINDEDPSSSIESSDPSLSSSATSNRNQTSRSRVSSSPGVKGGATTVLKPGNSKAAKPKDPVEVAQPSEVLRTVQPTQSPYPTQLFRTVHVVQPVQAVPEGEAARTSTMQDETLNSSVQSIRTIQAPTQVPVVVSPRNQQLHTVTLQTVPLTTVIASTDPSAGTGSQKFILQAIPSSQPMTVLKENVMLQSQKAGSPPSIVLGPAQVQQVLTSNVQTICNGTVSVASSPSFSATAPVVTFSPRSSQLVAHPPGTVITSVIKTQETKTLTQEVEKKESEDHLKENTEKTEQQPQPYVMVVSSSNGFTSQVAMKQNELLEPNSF", "outline": "as §1"}, "EHF": {"molecular_target": "T4, EHF (Homo sapiens, UniProt Q9NZC4 1-300)", "T4 sequence": "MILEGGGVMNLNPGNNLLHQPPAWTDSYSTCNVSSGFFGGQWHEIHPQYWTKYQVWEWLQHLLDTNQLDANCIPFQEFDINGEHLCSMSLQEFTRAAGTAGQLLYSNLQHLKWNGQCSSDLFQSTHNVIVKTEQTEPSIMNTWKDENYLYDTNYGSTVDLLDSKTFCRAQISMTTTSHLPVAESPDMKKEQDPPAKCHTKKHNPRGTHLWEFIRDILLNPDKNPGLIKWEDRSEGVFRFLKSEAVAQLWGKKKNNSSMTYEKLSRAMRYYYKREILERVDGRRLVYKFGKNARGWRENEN", "outline": "as §1"}, "SPIB": {"molecular_target": "SPIB (Homo sapiens, UniProt Q01892 1-262)", "sequence (Q01892 whole entry)": "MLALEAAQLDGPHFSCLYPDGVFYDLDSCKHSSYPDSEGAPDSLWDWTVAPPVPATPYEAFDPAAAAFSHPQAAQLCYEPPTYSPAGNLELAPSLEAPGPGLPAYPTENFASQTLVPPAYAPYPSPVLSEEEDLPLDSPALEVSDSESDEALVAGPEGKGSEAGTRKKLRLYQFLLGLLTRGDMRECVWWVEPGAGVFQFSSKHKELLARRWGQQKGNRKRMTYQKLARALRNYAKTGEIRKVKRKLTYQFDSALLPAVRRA", "outline": "as §1"}, "ELK3": {"molecular_target": "T5, ELK3 (Homo sapiens, UniProt P41970 1-407)", "T5 sequence": "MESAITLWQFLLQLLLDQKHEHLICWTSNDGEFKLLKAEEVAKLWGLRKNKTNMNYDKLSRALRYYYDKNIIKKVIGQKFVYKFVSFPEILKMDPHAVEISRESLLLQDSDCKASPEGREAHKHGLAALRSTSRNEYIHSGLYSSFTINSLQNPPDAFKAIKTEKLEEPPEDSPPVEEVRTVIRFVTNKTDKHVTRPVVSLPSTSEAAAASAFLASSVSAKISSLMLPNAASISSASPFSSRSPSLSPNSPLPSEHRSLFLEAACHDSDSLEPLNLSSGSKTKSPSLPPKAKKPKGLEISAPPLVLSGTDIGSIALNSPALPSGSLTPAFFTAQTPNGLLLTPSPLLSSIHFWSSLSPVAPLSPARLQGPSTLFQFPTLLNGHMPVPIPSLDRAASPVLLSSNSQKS", "outline": "as §1"}, "FEV": {"molecular_target": "T6, FEV (Homo sapiens, UniProt Q99581 1-238)", "T6 sequence": "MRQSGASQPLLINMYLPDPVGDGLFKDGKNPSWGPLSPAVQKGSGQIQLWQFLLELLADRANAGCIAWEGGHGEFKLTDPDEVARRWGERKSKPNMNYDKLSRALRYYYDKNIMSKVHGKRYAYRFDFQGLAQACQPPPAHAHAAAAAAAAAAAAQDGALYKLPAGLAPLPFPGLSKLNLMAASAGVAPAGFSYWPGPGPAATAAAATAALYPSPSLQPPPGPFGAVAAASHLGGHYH", "outline": "as §1"}, "ETV5": {"molecular_target": "ETV5 (Homo sapiens, UniProt P41161 1-510)", "sequence (P41161 whole entry)": "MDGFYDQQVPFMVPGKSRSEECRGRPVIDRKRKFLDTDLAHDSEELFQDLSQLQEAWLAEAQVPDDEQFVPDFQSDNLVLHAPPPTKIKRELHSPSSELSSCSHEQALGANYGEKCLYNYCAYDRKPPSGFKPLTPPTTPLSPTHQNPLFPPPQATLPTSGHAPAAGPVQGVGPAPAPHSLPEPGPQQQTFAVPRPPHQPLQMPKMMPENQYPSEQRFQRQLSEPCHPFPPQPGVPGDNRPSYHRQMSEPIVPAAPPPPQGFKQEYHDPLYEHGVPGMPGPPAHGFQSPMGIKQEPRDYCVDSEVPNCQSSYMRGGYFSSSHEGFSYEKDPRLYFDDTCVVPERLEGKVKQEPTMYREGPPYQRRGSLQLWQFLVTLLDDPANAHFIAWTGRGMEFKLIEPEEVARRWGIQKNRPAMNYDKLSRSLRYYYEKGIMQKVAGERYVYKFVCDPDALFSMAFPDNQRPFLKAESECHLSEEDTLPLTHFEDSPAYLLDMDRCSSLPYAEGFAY", "outline": "as §1"}, "ELF4": {"molecular_target": "ELF4 (Homo sapiens, UniProt Q99607 1-663)", "sequence (Q99607 whole entry)": "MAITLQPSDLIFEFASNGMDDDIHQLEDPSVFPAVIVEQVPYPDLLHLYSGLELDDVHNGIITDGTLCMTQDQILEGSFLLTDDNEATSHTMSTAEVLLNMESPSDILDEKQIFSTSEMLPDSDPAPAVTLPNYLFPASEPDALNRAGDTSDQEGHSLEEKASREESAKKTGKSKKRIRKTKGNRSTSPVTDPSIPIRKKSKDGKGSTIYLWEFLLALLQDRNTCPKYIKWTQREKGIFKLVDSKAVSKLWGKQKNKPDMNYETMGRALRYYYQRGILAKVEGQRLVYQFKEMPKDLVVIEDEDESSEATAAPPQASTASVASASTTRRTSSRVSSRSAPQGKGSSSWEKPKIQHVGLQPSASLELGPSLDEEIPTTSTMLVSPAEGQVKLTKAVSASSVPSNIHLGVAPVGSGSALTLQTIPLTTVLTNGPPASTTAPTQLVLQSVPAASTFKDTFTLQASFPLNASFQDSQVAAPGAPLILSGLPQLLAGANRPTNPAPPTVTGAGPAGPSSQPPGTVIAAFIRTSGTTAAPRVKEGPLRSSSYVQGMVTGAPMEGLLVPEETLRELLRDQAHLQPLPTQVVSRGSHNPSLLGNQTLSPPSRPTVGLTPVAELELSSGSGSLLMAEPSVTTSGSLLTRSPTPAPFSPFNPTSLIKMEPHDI", "outline": "as §1"}}}
{"sequence": "CGTAAA", "values": [{"measurement": "binding signal", "setting": "ELK1", "result": "1.12 fold enrichment (6-mer frequency, TF over GST control)"}, {"measurement": "binding signal", "setting": "GABPA", "result": "1.23 fold enrichment (6-mer frequency, TF over GST control)"}, {"measurement": "binding signal", "setting": "ERG", "result": "1.13 fold enrichment (6-mer frequency, TF over GST control)"}, {"measurement": "binding signal", "setting": "ELF1", "result": "1.07 fold enrichment (6-mer frequency, TF over GST control)"}, {"measurement": "binding signal", "setting": "EHF", "result": "1.13 fold enrichment (6-mer frequency, TF over GST control)"}, {"measurement": "binding signal", "setting": "SPIB", "result": "1.08 fold enrichment (6-mer frequency, TF over GST control)"}, {"measurement": "binding signal", "setting": "ELK3", "result": "1.17 fold enrichment (6-mer frequency, TF over GST control)"}, {"measurement": "binding signal", "setting": "FEV", "result": "1.04 fold enrichment (6-mer frequency, TF over GST control)"}, {"measurement": "binding signal", "setting": "ETV5", "result": "1.14 fold enrichment (6-mer frequency, TF over GST control)"}, {"measurement": "binding signal", "setting": "ELF4", "result": "1.11 fold enrichment (6-mer frequency, TF over GST control)"}]}
